Assay [1] concerns the target Calcium/calmodulin-dependent protein kinase type II subunit alpha (Homo sapiens) (UniProt Q9UQM7). The following applies: at 1 µM.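 Also: reported value is a mean percent inhibition of CAMK2A.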
Assay [2] deals with Calcium/calmodulin-dependent protein kinase type II subunit delta (Homo sapiens) (UniProt Q13557). The following applies: at 0.1 µM.
Assay [3] has the same target. The conditions noted are these: at 1 µM.
Assay [4] deals with T1, Calcium/calmodulin-dependent protein kinase type IV (Homo sapiens) (UniProt Q16566).
T1 sequence (whole entry): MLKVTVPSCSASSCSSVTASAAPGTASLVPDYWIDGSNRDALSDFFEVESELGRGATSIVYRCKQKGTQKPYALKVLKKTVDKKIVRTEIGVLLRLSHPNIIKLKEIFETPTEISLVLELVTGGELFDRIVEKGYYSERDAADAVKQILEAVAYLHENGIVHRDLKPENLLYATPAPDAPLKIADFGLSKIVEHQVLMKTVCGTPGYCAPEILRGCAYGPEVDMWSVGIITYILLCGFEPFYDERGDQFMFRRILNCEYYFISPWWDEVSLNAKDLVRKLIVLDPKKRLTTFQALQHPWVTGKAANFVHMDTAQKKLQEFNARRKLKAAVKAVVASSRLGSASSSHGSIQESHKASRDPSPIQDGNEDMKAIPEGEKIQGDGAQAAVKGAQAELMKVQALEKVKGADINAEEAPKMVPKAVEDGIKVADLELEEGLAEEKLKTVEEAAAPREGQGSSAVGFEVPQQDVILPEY
The conditions noted are these: at 0.1 µM.

For assay [5], the target named is T1, Calcium/calmodulin-dependent protein kinase type IV (Homo sapiens). The conditions noted are these: at 1 µM.
Assay [6] has as its target T2, Serine/threonine-protein kinase Chk1 (Homo sapiens) (UniProt O14757).
T2 sequence (whole entry): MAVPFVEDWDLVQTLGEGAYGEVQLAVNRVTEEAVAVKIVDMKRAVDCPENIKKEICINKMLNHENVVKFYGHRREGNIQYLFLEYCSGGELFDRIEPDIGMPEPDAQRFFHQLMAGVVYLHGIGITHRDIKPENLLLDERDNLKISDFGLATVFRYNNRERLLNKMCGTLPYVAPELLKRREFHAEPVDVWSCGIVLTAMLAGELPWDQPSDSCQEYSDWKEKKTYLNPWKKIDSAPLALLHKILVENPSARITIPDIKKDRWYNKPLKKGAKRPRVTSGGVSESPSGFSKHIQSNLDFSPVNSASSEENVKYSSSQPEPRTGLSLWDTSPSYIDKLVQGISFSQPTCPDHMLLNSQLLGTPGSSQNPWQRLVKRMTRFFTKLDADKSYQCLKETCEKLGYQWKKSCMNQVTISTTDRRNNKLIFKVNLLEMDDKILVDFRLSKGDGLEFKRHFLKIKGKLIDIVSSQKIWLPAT
The conditions noted are these: at 0.1 µM.

Assay [7] concerns the target T2, Serine/threonine-protein kinase Chk1 (Homo sapiens). The following applies: at 1 µM.
Assay [8] deals with Serine/threonine-protein kinase Chk2 (Homo sapiens) (UniProt O96017). The conditions noted are these: at 0.1 µM.
Assay [9] shares this target. The following applies: at 1 µM.
For assay [10], the target named is Death-associated protein kinase 1 (Homo sapiens) (UniProt P53355). The conditions noted are these: at 0.1 µM.
Death-associated protein kinase 1 (Homo sapiens), sequence (P53355 whole entry, looked up): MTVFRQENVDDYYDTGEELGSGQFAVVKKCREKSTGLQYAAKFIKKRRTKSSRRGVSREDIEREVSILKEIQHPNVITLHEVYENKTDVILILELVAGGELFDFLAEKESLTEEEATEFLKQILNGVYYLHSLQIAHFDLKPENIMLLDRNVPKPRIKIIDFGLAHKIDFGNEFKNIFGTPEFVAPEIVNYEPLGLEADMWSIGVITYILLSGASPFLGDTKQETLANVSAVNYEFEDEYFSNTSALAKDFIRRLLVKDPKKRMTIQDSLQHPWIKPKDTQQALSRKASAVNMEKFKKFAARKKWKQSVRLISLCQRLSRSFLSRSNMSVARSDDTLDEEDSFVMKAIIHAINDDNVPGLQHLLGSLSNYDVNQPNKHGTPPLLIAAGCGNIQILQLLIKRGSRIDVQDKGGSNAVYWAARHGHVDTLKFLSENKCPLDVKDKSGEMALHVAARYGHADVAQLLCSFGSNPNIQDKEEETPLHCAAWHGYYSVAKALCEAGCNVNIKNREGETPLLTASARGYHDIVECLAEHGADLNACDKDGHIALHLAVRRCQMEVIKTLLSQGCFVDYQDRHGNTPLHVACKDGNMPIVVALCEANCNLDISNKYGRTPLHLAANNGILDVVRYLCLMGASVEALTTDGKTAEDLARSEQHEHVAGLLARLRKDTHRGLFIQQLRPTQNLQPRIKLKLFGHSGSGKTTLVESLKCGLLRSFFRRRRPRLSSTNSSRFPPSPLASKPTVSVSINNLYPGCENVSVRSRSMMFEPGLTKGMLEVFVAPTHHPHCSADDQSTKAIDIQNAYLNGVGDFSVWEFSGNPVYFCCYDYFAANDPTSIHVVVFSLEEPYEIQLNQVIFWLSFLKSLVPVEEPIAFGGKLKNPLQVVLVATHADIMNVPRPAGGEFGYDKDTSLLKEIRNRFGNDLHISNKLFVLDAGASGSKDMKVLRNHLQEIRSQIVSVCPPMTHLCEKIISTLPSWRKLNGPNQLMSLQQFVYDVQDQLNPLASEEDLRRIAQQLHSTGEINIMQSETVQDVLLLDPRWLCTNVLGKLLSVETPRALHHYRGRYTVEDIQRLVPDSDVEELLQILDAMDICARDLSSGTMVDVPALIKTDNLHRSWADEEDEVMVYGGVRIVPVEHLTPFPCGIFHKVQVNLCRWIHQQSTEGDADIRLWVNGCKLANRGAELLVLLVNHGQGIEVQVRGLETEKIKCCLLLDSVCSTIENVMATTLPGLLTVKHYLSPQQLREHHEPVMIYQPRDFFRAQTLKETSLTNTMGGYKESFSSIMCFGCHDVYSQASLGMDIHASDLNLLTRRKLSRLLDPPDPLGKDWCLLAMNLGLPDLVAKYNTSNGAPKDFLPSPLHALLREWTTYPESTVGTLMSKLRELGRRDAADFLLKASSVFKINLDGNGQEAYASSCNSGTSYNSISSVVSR
Assay [11] shares this target. The following applies: at 1 µM.
For assay [12], the target named is T3, Serine/threonine-protein kinase DCLK2 (Homo sapiens) (UniProt Q8N568).
T3 sequence (whole entry): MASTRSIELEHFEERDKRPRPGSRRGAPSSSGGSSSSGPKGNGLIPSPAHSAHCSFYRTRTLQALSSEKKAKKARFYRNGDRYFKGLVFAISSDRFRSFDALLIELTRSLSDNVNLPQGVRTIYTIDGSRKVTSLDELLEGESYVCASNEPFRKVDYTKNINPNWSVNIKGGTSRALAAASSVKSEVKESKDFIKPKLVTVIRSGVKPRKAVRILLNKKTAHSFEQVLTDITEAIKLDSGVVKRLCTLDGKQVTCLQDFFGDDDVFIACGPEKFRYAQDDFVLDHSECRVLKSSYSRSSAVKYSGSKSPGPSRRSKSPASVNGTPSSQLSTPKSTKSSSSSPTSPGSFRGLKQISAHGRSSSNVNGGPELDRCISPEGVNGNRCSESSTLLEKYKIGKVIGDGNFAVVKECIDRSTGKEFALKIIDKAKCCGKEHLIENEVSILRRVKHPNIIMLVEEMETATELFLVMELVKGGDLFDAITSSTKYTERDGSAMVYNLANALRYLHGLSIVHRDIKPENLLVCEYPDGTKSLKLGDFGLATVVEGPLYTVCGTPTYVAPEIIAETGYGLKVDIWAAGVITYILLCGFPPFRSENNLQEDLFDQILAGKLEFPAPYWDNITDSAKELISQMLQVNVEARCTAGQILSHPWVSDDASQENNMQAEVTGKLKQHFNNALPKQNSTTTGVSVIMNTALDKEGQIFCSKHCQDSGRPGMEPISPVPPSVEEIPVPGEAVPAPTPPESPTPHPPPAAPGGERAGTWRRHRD
The following applies: at 0.1 µM.

Assay [13] addresses T3, Serine/threonine-protein kinase DCLK2 (Homo sapiens). The conditions noted are these: at 1 µM.
The target of assay [14] is MAP kinase-activated protein kinase 2 (Homo sapiens) (UniProt P49137). The conditions noted are these: at 0.1 µM.
MAP kinase-activated protein kinase 2 (Homo sapiens), sequence (P49137 whole entry, looked up): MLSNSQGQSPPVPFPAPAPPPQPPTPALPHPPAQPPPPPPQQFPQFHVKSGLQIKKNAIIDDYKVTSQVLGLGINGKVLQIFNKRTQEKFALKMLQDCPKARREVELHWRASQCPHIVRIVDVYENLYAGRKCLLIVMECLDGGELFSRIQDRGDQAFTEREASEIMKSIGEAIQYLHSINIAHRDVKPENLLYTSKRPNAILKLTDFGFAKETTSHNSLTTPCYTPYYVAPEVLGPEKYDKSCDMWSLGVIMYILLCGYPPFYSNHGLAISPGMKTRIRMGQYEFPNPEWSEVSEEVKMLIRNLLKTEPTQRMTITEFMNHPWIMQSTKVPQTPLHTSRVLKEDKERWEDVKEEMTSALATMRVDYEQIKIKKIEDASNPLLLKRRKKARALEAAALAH
Assay [15] has the same target. The following applies: at 1 µM.
The target of assay [16] is MAP kinase-activated protein kinase 3 (Homo sapiens) (UniProt Q16644). The conditions noted are these: at 0.1 µM.
MAP kinase-activated protein kinase 3 (Homo sapiens), sequence (Q16644 whole entry, looked up): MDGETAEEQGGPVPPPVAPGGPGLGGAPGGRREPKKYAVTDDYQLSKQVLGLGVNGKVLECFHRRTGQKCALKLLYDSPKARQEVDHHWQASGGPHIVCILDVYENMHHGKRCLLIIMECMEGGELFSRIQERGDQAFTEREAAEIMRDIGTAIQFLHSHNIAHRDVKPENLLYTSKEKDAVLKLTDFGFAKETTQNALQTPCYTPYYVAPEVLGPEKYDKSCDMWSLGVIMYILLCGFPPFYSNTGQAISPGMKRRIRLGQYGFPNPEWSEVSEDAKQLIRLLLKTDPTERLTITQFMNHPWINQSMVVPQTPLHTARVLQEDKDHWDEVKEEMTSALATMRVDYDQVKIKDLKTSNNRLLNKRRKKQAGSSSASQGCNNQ
For assay [17] the target is unchanged. The conditions noted are these: at 1 µM.
Assay [18] concerns the target Serine/threonine-protein kinase MARK1 (Homo sapiens) (UniProt Q9P0L2). The following applies: at 0.1 µM.
For assay [19] the target is unchanged. The following applies: at 1 µM.
The target of assay [20] is MAP/microtubule affinity-regulating kinase 3 (Homo sapiens) (UniProt P27448). The conditions noted are these: at 0.1 µM.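 Also: mean percent inhibition of MARK3 kinase activity, measured within the GSK PKIS screening panel.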
MAP/microtubule affinity-regulating kinase 3 (Homo sapiens), sequence (P27448 whole entry, looked up): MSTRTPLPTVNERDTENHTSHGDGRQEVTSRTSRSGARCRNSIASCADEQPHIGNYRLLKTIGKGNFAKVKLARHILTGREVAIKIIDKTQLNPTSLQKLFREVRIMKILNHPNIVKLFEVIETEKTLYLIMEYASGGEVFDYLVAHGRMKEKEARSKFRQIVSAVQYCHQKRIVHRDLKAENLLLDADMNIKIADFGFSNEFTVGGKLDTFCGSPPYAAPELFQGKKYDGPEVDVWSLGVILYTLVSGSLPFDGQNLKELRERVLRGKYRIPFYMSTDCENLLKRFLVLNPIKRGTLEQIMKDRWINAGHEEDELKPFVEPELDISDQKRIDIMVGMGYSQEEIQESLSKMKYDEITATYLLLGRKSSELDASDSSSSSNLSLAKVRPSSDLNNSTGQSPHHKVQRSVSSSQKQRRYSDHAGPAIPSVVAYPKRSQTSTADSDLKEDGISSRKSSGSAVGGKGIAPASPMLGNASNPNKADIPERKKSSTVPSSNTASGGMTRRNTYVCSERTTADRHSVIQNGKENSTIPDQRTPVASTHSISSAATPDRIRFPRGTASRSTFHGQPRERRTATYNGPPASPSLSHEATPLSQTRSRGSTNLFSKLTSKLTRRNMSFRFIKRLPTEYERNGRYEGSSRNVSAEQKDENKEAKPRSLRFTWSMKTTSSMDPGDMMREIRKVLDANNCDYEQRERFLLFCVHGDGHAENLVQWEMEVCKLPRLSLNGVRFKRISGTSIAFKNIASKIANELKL

The record followed here is ChEMBL document CHEMBL1961873, “Compounds: GSK PKIS; Assays: Nanosyn kinase panel” (2012).

What is called inhibition is the relative decrease from the control value, in per cent.

Serine/threonine-protein kinase MARK1 (Homo sapiens), sequence (Q9P0L2 whole entry, looked up): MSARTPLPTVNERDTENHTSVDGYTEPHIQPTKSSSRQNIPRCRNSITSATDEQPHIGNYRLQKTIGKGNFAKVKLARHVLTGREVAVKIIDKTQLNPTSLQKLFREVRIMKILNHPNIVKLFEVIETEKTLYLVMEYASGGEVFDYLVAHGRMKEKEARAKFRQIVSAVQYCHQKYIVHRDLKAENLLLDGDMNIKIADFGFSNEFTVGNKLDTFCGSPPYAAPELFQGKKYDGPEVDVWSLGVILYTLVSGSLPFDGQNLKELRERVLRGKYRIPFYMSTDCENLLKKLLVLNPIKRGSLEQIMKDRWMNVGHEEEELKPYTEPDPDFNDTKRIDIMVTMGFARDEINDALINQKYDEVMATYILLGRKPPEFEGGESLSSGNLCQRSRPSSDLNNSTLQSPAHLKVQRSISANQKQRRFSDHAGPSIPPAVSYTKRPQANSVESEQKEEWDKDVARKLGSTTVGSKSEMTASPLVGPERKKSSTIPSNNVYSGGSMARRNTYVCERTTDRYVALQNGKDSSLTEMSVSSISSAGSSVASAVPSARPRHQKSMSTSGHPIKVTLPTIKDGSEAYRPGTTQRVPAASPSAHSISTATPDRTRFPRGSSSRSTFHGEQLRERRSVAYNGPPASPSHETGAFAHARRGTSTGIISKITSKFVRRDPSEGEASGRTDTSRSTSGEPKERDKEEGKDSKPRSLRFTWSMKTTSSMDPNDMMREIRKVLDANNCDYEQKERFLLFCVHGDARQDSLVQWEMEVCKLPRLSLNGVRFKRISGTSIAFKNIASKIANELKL
Calcium/calmodulin-dependent protein kinase type II subunit delta (Homo sapiens), sequence (Q13557 whole entry): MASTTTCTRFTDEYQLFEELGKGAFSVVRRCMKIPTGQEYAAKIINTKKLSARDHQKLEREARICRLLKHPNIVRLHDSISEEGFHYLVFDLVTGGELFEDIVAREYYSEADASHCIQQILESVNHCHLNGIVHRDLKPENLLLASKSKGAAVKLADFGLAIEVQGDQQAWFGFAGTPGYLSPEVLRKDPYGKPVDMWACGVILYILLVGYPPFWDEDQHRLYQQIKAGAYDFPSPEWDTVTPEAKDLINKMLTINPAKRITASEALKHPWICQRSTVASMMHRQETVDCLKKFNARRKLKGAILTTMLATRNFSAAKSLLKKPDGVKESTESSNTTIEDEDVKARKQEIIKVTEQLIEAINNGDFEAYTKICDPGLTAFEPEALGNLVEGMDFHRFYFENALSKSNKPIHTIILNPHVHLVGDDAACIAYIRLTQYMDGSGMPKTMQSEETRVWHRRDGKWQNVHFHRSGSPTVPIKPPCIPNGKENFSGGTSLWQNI
Calcium/calmodulin-dependent protein kinase type II subunit alpha (Homo sapiens), sequence (Q9UQM7 whole entry): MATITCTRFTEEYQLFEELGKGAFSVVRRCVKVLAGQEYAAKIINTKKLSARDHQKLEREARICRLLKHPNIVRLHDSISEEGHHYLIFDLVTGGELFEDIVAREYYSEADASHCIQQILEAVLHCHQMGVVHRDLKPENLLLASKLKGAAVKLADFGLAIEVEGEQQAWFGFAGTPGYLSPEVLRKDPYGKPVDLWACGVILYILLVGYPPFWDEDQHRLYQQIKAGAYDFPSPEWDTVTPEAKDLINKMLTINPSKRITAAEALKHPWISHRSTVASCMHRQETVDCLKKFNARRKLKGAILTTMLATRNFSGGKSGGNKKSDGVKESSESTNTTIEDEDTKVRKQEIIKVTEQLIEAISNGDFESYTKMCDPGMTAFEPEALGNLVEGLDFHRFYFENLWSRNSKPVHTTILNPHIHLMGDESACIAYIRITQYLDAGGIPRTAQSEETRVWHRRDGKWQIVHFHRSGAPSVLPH

Regarding `COC(=O)Nc1nc2ccc(S(=O)(=O)c3ccc(NC(=O)Nc4cc(C(F)(F)F)ccc4F)cc3)cc2[nH]1`, the inhibition in [1] was 3.22%; in assay [2] it was 3.61%; in assay [3], 3.6%; in assay [4], -0.05%; in [5], 0.07%; in assay [6], 1.24%. The inhibition was 3.43% in assay [7]; 1.62% in assay [8]; 1.94% in [9]; 3.73% in assay [10]; 5.43% in assay [11]; -0.62% in [12]. The inhibition in assay [13] was -0.64%; in [14] it was 0.59%; in assay [15] it was 1.63%; in assay [16], 1.8%; in assay [17], 3.35%; in [18], 2.26%. The inhibition in assay [19] was 2.1%; in assay [20] it was 3.97%.

As for `O=C(O[C@H]1CN[C@H](C#Cc2cc3ncnc(Nc4ccc(Cc5ccccc5)cc4)c3s2)C1)N1CCOCC1`, the inhibition in assay [1] is -1.9%; in assay [2], 1.04%; in [3], -0.85%; in assay [4], -0.04%; in assay [5], -2.21%; in assay [6] it was 1.79%. The inhibition was 0.1% in assay [7]; 0.28% in assay [8]; 0.95% in assay [9]; 4.84% in assay [10]; 2.13% in assay [11]; -0.4% in assay [12]. Besides, the inhibition was 2.31% in assay [13]; 0.76% in [14]; -0.1% in assay [15]; 3.66% in assay [16]; 3.19% in [17]; 1.63% in assay [18]. The inhibition is 2.56% in [19] and 2.46% in assay [20].

Turning to `CS(=O)(=O)CCNCc1ccc(-c2ccc3ncnc(Nc4ccc(OCc5ccccc5)c(C(F)(F)F)c4)c3c2)o1`, the inhibition in [1] was -1.78%; in assay [2], 1.83%; in assay [3], 1.77%; in assay [4], -0.46%; in [5], -1.2%; in assay [6], 8.46%. The inhibition in assay [7] was 10.8%; in assay [8], 7.47%; in assay [9] it was 7.84%; in assay [10], 12.8%; in [11] it was 10.9%; in [12] it was 7.37%. Further, the inhibition in assay [13] was 2.23%; in [14], 4.99%; in assay [15], 3.73%; in assay [16], 8.97%; in assay [17], 10.7%; in assay [18] it was 2.72%. In addition, the inhibition in assay [19] stood at 4.11%; in [20] it was 3.87%.

With `COc1cc(/C=N/Nc2ncnc3[nH]ncc23)ccc1O`, the inhibition in assay [1] is 5.41%; in [2], 2.57%; in assay [3], 11.4%; in [4], -0.14%; in [5] it was -0.84%; in assay [6] it was 26.1%. Moreover, the inhibition amounted to 66.1% in [7]; 4.23% in [8]; 23.8% in assay [9]; 4.22% in assay [10]; 4.2% in assay [11]; 1.49% in assay [12]. For the same compound, the inhibition worked out at 1.35% in assay [13]; 2.01% in [14]; 2.3% in [15]; 2.87% in assay [16]; 4% in [17]; 7.13% in assay [18]. For the same compound, the inhibition in assay [19] is 35.7%; in assay [20] it was 7.13%.

For `c1cc(-c2cnn3nc(N4CCOCC4)ccc23)nc(NC2CC2)n1`, the inhibition in assay [1] came to 6.53%; in assay [2], 3.77%; in [3], 9.6%; in [4], 1.3%; in [5] it was 2.07%; in assay [6], 3.63%. Also, the inhibition in assay [7] was 1.64%; in assay [8], 3.07%; in assay [9], 7.4%; in assay [10], 3.51%; in assay [11], 3.38%; in assay [12], -0.25%. The inhibition in assay [13] was -2.52%; in [14], 1.29%; in [15], 1.97%; in assay [16] it was 5.27%; in assay [17] it was 6.31%; in [18], 3.55%. Besides, the inhibition was 10.3% in assay [19] and 4.76% in assay [20].

As to `CNC(=O)c1cccc(C#Cc2cncnc2Nc2ccc(OCc3cccc(F)c3)c(Cl)c2)c1`, the inhibition in assay [1] was 1.97%; in assay [2] it was 0.91%; in [3] it was 1.19%; in assay [4] it was -0.97%; in [5], -3.36%; in assay [6], -1.85%. Also, the inhibition was -0.79% in assay [7]; 0.62% in assay [8]; 2.35% in assay [9]; -1.4% in assay [10]; -1.89% in assay [11]; -9.58% in assay [12]. Moreover, the inhibition in assay [13] was -6.14%; in assay [14], 1.01%; in [15], 0.58%; in assay [16] it was 1.88%; in [17] it was 1.66%; in assay [18], -0.72%. In addition, the figures for the inhibition in assay [19] and in assay [20] were 1.6% and 1.07%, respectively.

As for `NS(=O)(=O)c1ccc(Nc2ncc(-c3ccccc3)o2)cc1`, the inhibition in assay [1] was 4.77%; in [2] it was 2.92%; in assay [3] it was 7.79%; in assay [4], -0.86%; in assay [5], -0.71%; in assay [6], 0.75%. The inhibition in assay [7] amounted to 7.56%; in [8] it was 1.94%; in assay [9], 3.97%; in [10] it was 3.79%; in [11], 4.56%; in assay [12], 1.31%. Further, the inhibition in assay [13] amounted to 1.65%; in assay [14] it was 1.62%; in assay [15], 1.99%; in assay [16] it was 2.89%; in assay [17] it was 2.39%; in assay [18] it was 3.62%. Also, the inhibition came out at 12.9% in [19] and 4.38% in assay [20].

On to `COc1ccc(-c2nn3ncccc3c2-c2ccnc(Nc3ccc4c(c3)OCCO4)n2)cc1`, for which the inhibition is -2.04% in assay [1]; 0.97% in assay [2]; 0.2% in assay [3]; 1.75% in assay [4]; -0.47% in [5]; -2.62% in assay [6]. The inhibition in assay [7] is -1.19%; in assay [8], -1.05%; in [9] it was 0.02%; in assay [10], 2.51%; in assay [11] it was 2.06%; in [12], -1.54%. The inhibition in [13] was -0.74%; in assay [14], 0.19%; in assay [15], 0.03%; in [16], 30.9%; in assay [17] it was 37%; in assay [18], 0.34%. Besides, the results for the inhibition in assay [19] and in assay [20] were 2.66% and 3%, respectively.
